{"source": "PubChem BioAssay (Tox21)", "note": "Active and inactive are the calls of the source. Calls come from the whole dose curve; as a rule, active = well fitted curve in the direction sought with a large enough effect in the repeat runs; inconclusive = weak or mixed curves; inactive = flat fitted curve, though single readings scatter. % is set by controls: 0 for no effect and ±100 for the full control effect."}
{"test": "qHTS assay to test for compound auto fluorescence at 535 nm (green) in HEK293 cell free culture (AID 720682)", "details": "cell-free medium, green autofluorescence 485/535 nm, active compounds read high; series mostly up to 91.3 µM; activity change: at the top concentration", "from_the_text": "U.S. Tox21 Program National Center for Advancing Translational Sciences [NCATS] NIH Chemical Genomics Center [NCGC] U.S. Environmental Protection Agency [EPA] National Institutes of Environmental Health Sciences [NIEHS] National Toxicology Program [NTP] U.S. Food and Drug Administration [FDA] Tox21 Assay Overview: Compound auto fluorescence often interferes with screening of the compound library against various biological targets and signaling pathways. Some of these compounds may have fluorophoric properties. Such properties may interfere with the assay outputs resulting in false positives and/or negatives. To decrease such complications and ensure the compound activities are relevant in terms of biological response, the Tox21 10K compound library was screened for auto fluorescence. From the fluorophores used as reporter signals in our screening assays, the auto fluorescence equivalencies of compounds against three fluorophores have been evaluated: Triamterene, Fluorescein and Rose Bengal sodium for blue, green and red fluorescence, respectively. The fluorescence intensities were measured using Excitation/Emission wavelengths at 405/460nm, 485/535nm and 540/590nm for blue, green and red labels, respectively. This assay includes the green fluorescence data.\nTox21 Assay Protocol Summary: 5 uL of culture medium (DMEM containing 10% FBS) per well was dispensed into black wall/clear bottom 1536-well plates using a Multidrop Combi Dispenser (ThermoFisher Scientific, Waltham, MA). After 23 nL compound or DMSO vehicle was transferred into assay plate by a pintool work station (Kalypsys, San Diego, CA), fluorescence intensities in the assay plates were measured by an Envision (PerkinElmer, Shelton, CT) plate reader using three labels for measuring blue, green and red fluorescence at […] 460, 535 and 590nm respectively."}
{"smiles": "CCCCC(=O)N(C)C", "activity change": "-0.012% (inactive)"}
{"smiles": "Cc1ccccc1N1CCN(CCc2nnc3n2CCCC3)CC1", "activity change": "-0.119% [at 46 µM] (inactive)"}
{"smiles": "NS(=O)(=O)c1ccccc1OC(F)(F)F", "activity change": "0.121% (inactive)"}
{"smiles": "C=COCCOCCOC=C", "activity change": "0.0967% (inactive)"}
{"smiles": "O=CO", "activity change": "-0.0948% [at 9.17 µM] (inactive)"}
{"smiles": "CC(C)C(=O)c1ccccc1", "activity change": "-0.0082% (inactive)"}
{"smiles": "CCCCCCCCOC(C)=O", "activity change": "0.0048% (inactive)"}
{"smiles": "C=C(C)[C@@H]1CC[C@@H](C)C[C@@H]1O", "activity change": "0.146% (inactive)"}
{"smiles": "CCCCCCCCCCCCCCCC(=O)NCCO", "activity change": "0.0098% [at 46 µM] (inactive)"}
{"smiles": "CCC(=O)OCCC(C)CCC=C(C)C", "note": "(stereo not given)", "activity change": "-0.0446% (inactive)"}
{"smiles": "CC(C)SCc1ccco1", "activity change": "0.0908% [at 46 µM] (inactive)"}
{"smiles": "C=CCOc1c(Br)cc(Br)cc1Br", "activity change": "0.0198% (inactive)"}
{"smiles": "CCN(CCC#N)c1ccccc1", "activity change": "-0.0074% (inactive)"}
{"smiles": "Nc1c(NC/C=C\\COc2cc(CN3CCCCC3)ccn2)c(=O)c1=O", "activity change": "-0.104% [at 46 µM] (inactive)"}
{"smiles": "O=C1NC2NC(=O)NC2N1", "note": "(stereo not given)", "activity change": "0.114% (inactive)"}
{"smiles": "Cc1c(C(C)C)c(=O)n(-c2ccccc2)n1C", "activity change": "0.0243% [at 46 µM] (inactive)"}
{"smiles": "O=S(=O)(O)SSS(=O)(=O)O", "activity change": "0.134% (inactive)"}
{"smiles": "O=C(O)Cc1cccc(-c2cc(CCCCCCc3ccc(O[C@H]4O[C@H](CO)[C@@H](O)[C@H](O)[C@@H]4O)c(-c4cccc(CC(=O)O)c4)c3)ccc2O[C@H]2O[C@H](CO)[C@@H](O)[C@H](O)[C@@H]2O)c1", "activity change": "0.0635% [at 46 µM] (inactive)"}
{"smiles": "NS(=O)(=O)c1ccc(Cl)c(S(N)(=O)=O)c1", "activity change": "-0.029% [at 46 µM] (inactive)"}
{"smiles": "O=C(O)C(=O)Nc1cccc(-c2nn[nH]n2)c1", "activity change": "-0.164% [at 46 µM] (inactive)"}
{"smiles": "CCCO", "activity change": "-0.0488% (inactive)"}
{"smiles": "COc1ccc(N=Nc2cc(C)c(N=Nc3ccc(S(=O)(=O)O)cc3)cc2OC)cc1", "activity change": "-0.211% (inactive)"}
{"smiles": "CC(CC(=O)O)CC(C)(C)C", "note": "(stereo not given)", "activity change": "0.127% (inactive)"}
{"smiles": "CN[C@@H]1[C@@H](O)[C@@H](O[C@@H]2[C@H](O)[C@H](O[C@H]3OC(CN)=CC[C@H]3N)[C@@H](N)C[C@H]2N)OCC1(C)O", "note": "(stereo not given in full)", "activity change": "0.007% [at 46 µM] (inactive)"}
{"smiles": "Cc1cc(O)c2c(c1)C(=O)c1cccc(O)c1C2=O", "activity change": "0.126% [at 46 µM] (inactive)"}
{"smiles": "C1CCN2C[C@@H]3C[C@@H](CN4CCCC[C@@H]34)[C@H]2C1", "activity change": "-0.022% [at 18.6 µM] (inactive)"}
{"smiles": "Cc1nc(C)nc(N2C[C@@H](C)N(c3ccnc([C@@H](C)O)n3)[C@@H](C)C2)n1", "activity change": "0.0061% [at 46 µM] (inactive)"}
{"smiles": "NS(=O)(=O)c1cc2c(cc1Cl)NC(CC1CCCC1)NS2(=O)=O", "note": "(stereo not given)", "activity change": "0.104% [at 18.6 µM] (inactive)"}
{"smiles": "CC(C)c1ccccc1O", "activity change": "0.0501% (inactive)"}
{"smiles": "O=c1[nH]c(=O)c2[nH]c(=O)[nH]c2[nH]1", "outcome": "inactive"}
{"smiles": "CC(C)(C)NCCO", "activity change": "-0.0027% (inactive)"}
{"smiles": "CCCCC[Si](OCC)(OCC)OCC", "activity change": "-0.0192% (inactive)"}
{"smiles": "NC(=O)NNC(N)=O", "activity change": "-0.0026% (inactive)"}
{"smiles": "C=C(C)C(=O)OC1CC(C)CC(C)(C)C1", "note": "(stereo not given)", "activity change": "0.108% (inactive)"}
{"smiles": "CCC(O)C(C)(C)C", "note": "(stereo not given)", "activity change": "-0.0077% [at 95.7 µM] (inactive)"}
{"smiles": "O=C(COCCOCCOCC(=O)Nc1c(I)cc(I)c(C(=O)O)c1I)Nc1c(I)cc(I)c(C(=O)O)c1I", "activity change": "-0.156% [at 46 µM] (inactive)"}
{"smiles": "Cn1c(=O)c2c(ncn2CC2OCCO2)n(C)c1=O", "activity change": "-0.0246% [at 46 µM] (inactive)"}
{"smiles": "Cc1ccccc1C", "activity change": "-0.048% [at 95.7 µM] (inactive)"}
{"smiles": "COCC(=O)Nc1c(I)c(C(=O)NCC(O)CO)c(I)c(C(=O)N(C)CC(O)CO)c1I", "note": "(stereo not given)", "activity change": "0.0796% [at 18.6 µM] (inactive)"}
{"smiles": "CNCc1ccccc1", "activity change": "0.0201% [at 46 µM] (inactive)"}
